Assay results: PubChem BioAssay (NCATS)
Inconclusive results are not listed. Entries that show only a call come without a potency. Calls of active or inactive are those of the source. Calls come from the whole dose curve; as a rule, active = well fitted cell-killing curve with a large enough effect; inconclusive = small, poorly fitted or top-dose-only effect, or effect the other way; inactive = no such curve, though single readings can be large or run the other way. Peptide text beside a SMILES is read from it. * marks the point of attachment. Cbz = O=C(OCc1ccccc1)*

experiment: Quantitative highthroughput screen to assess conditional lethalithy of NOMO1 cells grown in Human Plasma-Like Medium with dialyzed fetal bovine serum (HPLM+ds) (AID 1963878); settings: NOMO1 AML cells in HPLM+ds, CellTiter-Glo viability, 48 h; series mostly up to 45.8 µM; note: nearly all actives have a fitted effect of over 35% in size
Excerpt: Assay Provider: Jason Cantor Ph.D.
Department of Biochemistry
University of Wisconsin-Madison, Madison, WI, USA
Chemical screening studies have identified drug sensitivities across hundreds of cancer cell lines but most putative therapeutics fail to translate. Discovery and development of drug candidates in models that more accurately reflect nutrient levels in human blood is a major challenge. Here we performed high-throughput screens in conventional versus Human Plasma-Like Medium (HPLM) to identify compounds that were "missed" when screening using the artificial culture condition. Sets of conditional anticancer compounds spanned phases of clinical development and included non-oncology drugs were assessed. […] We also traced conditional phenotypes for several chemotherapeutics to availability of HPLM-specific metabolites and confirmed others for compounds whose reported targets are encoded by nonessential genes. Our findings establish generalizable strategies for exploiting conditional lethality in HPLM to reveal therapeutic candidates and mechanisms of action in cancer cells.
Described herein are the results of each viability screens against three cell lines: NOMO1 (an acute myeloid leukemia cell line); P12-Ichikawa (a T-cell acute lymphoblastic leukemia); and SEM (a B-cell ALL). Each assay was screened using 3 different cell culture media: homemade human plasma-Like medium with 10% dialyzed fetal bovine serum (HPLM+ds); RPMI1640 with 10% untreated FBS and 5mM glucose (RPMI+s); and RPMI1640 with 10% dialyzed fetal bovine serum and 5 mM glucose (RPMI+ds).
PROTOCOL TABLE (as described by Inglese J, Shamu CE and Guy RK. 2007)
SEQUENCE No. (e.g., 1, 2, 3, etc.); […] (e.g., Cells, Incubation, Reagent, etc.); VALUE and DESCRIPTION.
1; Cells; 5 uL; white, solid bottom 1536-well Greiner assay plate.
2; Compounds; 23 nL; Kalypsis pin tool (Wako USA) equipped with a 1536-well pin head to transfer to the assay plates.
3; Incubation; 48 hours; 37C incubation.
4; Reagent; 3 uL; CellTiter Glo (Promega).
5; Incubation; 5 min, room temperature
6; Detection; Luminescence, Viewlux PerkinElmer.
NOTES (numbers refer to Sequence numbers above)
1. Briefly, 5 ul of cell reagent was dispensed using a Multidrop Combi Dispenser. The NOMO1 and SEM cells were plated at 500 cells/well and the P12-Ichikawa line at 1000 cells/well.
2. After seeding the cells, 23 nL of MIPE 4.1 library compounds (in DMSO) were added to each plate using a Kalypsys 1536 Pintool dispenser. Bortezomib at final concentration of […] and DMSO were added to each plate as positive and negative controls respectively. For each screen, MIPE 4.1 compounds were added over an eleven-point concentration range […] in 3-fold dilutions.
3. Each plate was covered with a stainless steel gasketed lid to prevent evaporation and incubated for 48 hour at 37C, 95% relative humidity, and 5% CO2.
4-5. Three microliter CellTilter-GloTM luminescent substrate mix (Promega) reagent was added to the assay plate and incubated at room temperature for 5 min.
6. The luminescence signal was measured using a ViewLux (PerkinElmer) multiplate reader with a 2 second exposure time per plate. Data for each compound were normalized as percent viability such that measurements for DMSO and the empty well controls in each plate were defined as 100% and 0%, respectively.
Potency is the fitted concentration of half-maximal effect.

SMILES	Potency
Cc1cccc(Nc2nc(-c3ccncc3)cs2)c1	inactive
CC1CCN(c2cc(N3CCN(C)CC3)ccc2NC(=O)c2cc(C#N)c[nH]2)CC1	inactive
O=C(O)[C@@H](c1ccc(OCc2ccc3ccccc3n2)cc1)C1CCCC1	inactive
O=C1CCC(N2C(=O)c3ccccc3C2=O)C(=O)N1 (stereo not given)	inactive
CC1=C(C(=O)Nc2cc3cn[nH]c3cc2F)C(c2ccc(C(F)(F)F)cc2)CC(=O)N1 (stereo not given)	11.8 µM (active)
CC[C@H]1CN2CCc3cc(OC)c(OC)cc3[C@H]2C[C@@H]1C[C@@H]1NCCc2cc(OC)c(OC)cc21	0.526 µM (active)
OC(CN1CCN(c2cccc(Cl)c2)CC1)C(c1ccccc1)c1ccccc1 (stereo not given)	0.148 µM (active)
Nc1ccn(C2CO[C@H](CO)O2)c(=O)n1 (stereo not given in full)	inactive
CCCCCOC(=O)Nc1nc(=O)n([C@@H]2O[C@H](C)[C@@H](O)C2O)cc1F (stereo not given in full)	inactive
CCOC(=O)[C@H](CCc1ccccc1)N[C@H]1CCc2ccccc2N(CC(=O)O)C1=O	16.6 µM (active)
COc1c2occc2cc2ccc(=O)oc12	inactive
Cc1ccc(Nc2cc(-c3cccc(N4C(=O)c5ccccc5C4=O)c3)ncn2)cc1NS(C)(=O)=O	inactive
COCCCN1CCC(NC(=O)c2cc(Cl)c(N)c3c2OCC3)CC1	inactive
CCOc1ccccc1OCCNC(C)Cc1ccc(OC)c(S(N)(=O)=O)c1 (stereo not given)	inactive
COc1ccc(CC2c3cc(OC)c(OC)cc3CC[N+]2(C)CCC(=O)OCCCCCOC(=O)CC[N+]2(C)CCc3cc(OC)c(OC)cc3C2Cc2ccc(OC)c(OC)c2)cc1OC (stereo not given)	1.64 µM (active)
CC1Cc2ccccc2N1NC(=O)c1ccc(Cl)c(S(N)(=O)=O)c1 (stereo not given)	inactive
COc1ccc(C2(C#N)CCC(C(=O)O)CC2)cc1OC1CCCC1 (stereo not given)	inactive
Cc1[nH]c(=O)c(C#N)cc1-c1ccncc1	inactive
O=C(O)c1nc(=O)[nH]c(=O)[nH]1	inactive
CC[C@@H]1C=C(C)C[C@H](C)C[C@H](OC)[C@H]2O[C@@](O)(C(=O)C(=O)N3CCCC[C@@H]3C(=O)O[C@H](C(C)=C[C@@H]3CC[C@H](Cl)[C@H](OC)C3)[C@H](C)[C@@H](O)CC1=O)[C@H](C)C[C@H]2OC	inactive

SMILES	Potency
CNC(=O)[C@H](CC1=CN=C2C=CCC=C12)NC(=O)[C@@H](CC(=O)NO)CC(C)C	5.9 µM (active)
O=C(N[C@@H](c1ccccc1)[C@@H]1CCCCN1)c1cccc(C(F)(F)F)c1Cl	inactive
CC(C)C[C@@H](C=O)NC(=O)[C@H](CC(C)C)NC(=O)[C@H](CC(C)C)NC(=O)OCc1ccccc1 (Cbz-Leu-Leu-Leu-aldehyde)	1.48 µM (active)
C[C@]12C=CC(=O)C=C1CC[C@@H]1[C@@H]2C(=O)C[C@@]2(C)[C@H]1CC[C@]2(O)C(=O)CO	inactive
N#Cc1c(C2CCNCC2)cc(-c2c(O)cccc2OCC2CC2)nc1N	inactive
O=C(O)C1=CC(O)C(O)[C@H](O)C1 (stereo not given in full)	inactive
O=C1CCCC(=O)C1C(=O)c1ccc(C(F)(F)F)cc1[N+](=O)[O-]	inactive
COc1ccc2cc([S+]([O-])Cc3ncc(C)c(OC)c3C)nc2c1	inactive
Cc1cccc(Nc2nc(N[C@@H]3CCCC[C@H]3N)ncc2C(N)=O)c1	0.935 µM (active)
O=C(Cc1cccc(OC(F)(F)F)c1)Nc1ccc(CCCCc2nnc(NC(=O)Cc3ccccn3)s2)nn1	inactive
CC(C(C)N1CC(=O)NC(=O)C1)N1CC(=O)NC(=O)C1 (stereo not given)	inactive
CCc1ccc(OCc2ccccc2C(=O)Nc2ccc3nc(C)cc(N)c3c2)cc1	3.32 µM (active)
CCOC(=O)C=C[C@H](C[C@@H]1CCNC1=O)NC(=O)[C@@H](CC(=O)[C@@H](NC(=O)c1cc(C)on1)C(C)C)Cc1ccc(F)cc1	inactive
C[C@H]1[C@@H](OC(=O)CCC(=O)O)O[C@@H]2O[C@@]3(C)CC[C@@H]4[C@H](C)CC[C@@H]1[C@@]24OO3	2.09 µM (active)
Nc1cc(C(Cl)=C(Cl)Cl)c(S(N)(=O)=O)cc1S(N)(=O)=O	1.87 µM (active)
COc1ccc(CCC(=O)Nc2nc3ccc(Cl)cc3s2)cc1OC	inactive
O=C(/C=C\n1cnc(-c2cc(C(F)(F)F)cc(C(F)(F)F)c2)n1)NNc1cnccn1	0.831 µM (active)
CNC(=O)c1cc(Oc2ccc(NC(=O)Nc3ccc(Cl)c(C(F)(F)F)c3)c(F)c2)ccn1	3.32 µM (active)
CCOc1cc2ncc(C#N)c(Nc3ccc(OCc4ccccn4)c(Cl)c3)c2cc1NC(=O)C=CCN(C)C	0.332 µM (active)
FC(F)c1nc2ccccc2n1-c1nc(N2CCOCC2)nc(N2CCOCC2)n1	0.0148 µM (active)
